Measurements taken from PubChem BioAssay (NCI).
Values joined by “and” are separate entries in the source; they are usually repeats but may differ in a detail not shown here. Equal entries are not always repeated. The panel holds about 83,000 compounds, 20% with a hit somewhere; the sample as a whole holds those more often.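 Single-concentration screen, 48 h exposure, 96-well plates. Endpoint: percent growth. Below 10 = active.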 Active and inactive are the calls of the source.

Columns and labels:
Assay in all cases: NCI-60 one-dose screen, 48 h (100 = growth as untreated, 0 = no growth, -100 = all killed)
Details in all cases: 10 µM unless noted
SR leukemia = tested on: SR leukemia
RPMI-8226 leukemia = tested on: RPMI-8226 leukemia
OVCAR-8 ovarian = tested on: OVCAR-8 ovarian
OVCAR-5 ovarian = tested on: OVCAR-5 ovarian
OVCAR-4 ovarian = tested on: OVCAR-4 ovarian
SK-OV-3 ovarian = tested on: SK-OV-3 ovarian
IGROV1 ovarian = tested on: IGROV1 ovarian
OVCAR-3 ovarian = tested on: OVCAR-3 ovarian
HS 578T breast = tested on: HS 578T breast
NCI/ADR-RES ovarian = tested on: NCI/ADR-RES ovarian

SMILES	growth (SR leukemia)	growth (RPMI-8226 leukemia)	growth (OVCAR-8 ovarian)	growth (OVCAR-5 ovarian)	growth (OVCAR-4 ovarian)	growth (SK-OV-3 ovarian)	growth (IGROV1 ovarian)	growth (OVCAR-3 ovarian)	growth (HS 578T breast)	growth (NCI/ADR-RES ovarian)
COc1ccc(Cn2cc(C#N)c(N)c2C(C)=O)cc1	122% (inactive)	105% (inactive)	111% (inactive)	106% (inactive)	92.9% (inactive)	105% (inactive)	106% (inactive)	108% (inactive)	102% (inactive)	
CN(C)CCCOc1ccc(C(=C(c2ccccc2)C2CCCC2)c2ccc(OCCCN(C)C)cc2)cc1	-37% (active)	-32.1% (active)	-84.2% (active)	-92.9% (active)	-89.4% (active)	-86.4% (active)	-84.7% (active)	-91.7% (active)	-60.7% (active)	-80% (active)
Cn1c(SCC(=O)c2ccco2)nc2ccccc2c1=O	91.5% (inactive)	93.4% (inactive)	101% (inactive)	111% (inactive)	95.5% (inactive)	107% (inactive)	86.1% (inactive)	107% (inactive)	104% (inactive)	105% (inactive)
Nc1nc(=O)n([C@H]2C[C@H](O)[C@@H](CO)O2)cc1C=O	107% (inactive)	110% (inactive)	11.3% (inactive)	94.2% (inactive)	78.1% (inactive)	116% (inactive)	106% (inactive)	116% (inactive)	129% (inactive)	
COc1ccc2[nH]cc(-c3nc(N)nnc3-c3cn(C)c4ccc(Br)cc34)c2c1	9.35% (active)	6.31% (active)	42.8% (inactive)	56.5% (inactive)	63.6% (inactive)	44% (inactive)	38.9% (inactive)	-8.84% (active)	16.9% (inactive)	
O=C(/C=C/Nc1ccc(S(=O)(=O)Nc2ncccn2)cc1)c1ccc(N=Cc2c(O)[nH]c3ccccc23)cc1	82.1% (inactive)	86.4% (inactive)	101% (inactive)	115% (inactive)	106% (inactive)	109% (inactive)	118% (inactive)	137% (inactive)	105% (inactive)	110% (inactive)
Cc1[nH]c(C(=O)Nc2ccccc2OCc2cccc(C(=O)NC3CCCNC3)c2)c(Cl)c1Cl (configuration not stated)	-30.5% (active)	-19.1% (active)	-44.3% (active)	-87.8% (active)	-73.4% (active)	108% (inactive)	-71.3% (active)	-85.7% (active)	93% (inactive)	-2.67% (active)
Clc1cccc(/C=N/Nc2nc(N/N=C/c3cccc(Cl)c3)nc(N3CCOCC3)n2)c1	7.7% (active)	38.8% (inactive)	49.5% (inactive)	95.5% (inactive)	66.4% (inactive)	130% (inactive)	50.7% (inactive)	56.3% (inactive)	67.5% (inactive)	
CCCCCCCCCC(=O)NC(C)(C)C(=O)N1CCC[C@H]1C(=O)N[C@@H](CC(C)C)C(=O)N[C@@](C)(CC)C(=O)N[C@@H](CCC(N)=O)C(=O)N[C@H](CCC(N)=O)C(=O)NC(C)(C)C(=O)NC(C)(C)C(=O)N[C@@H](CCC(N)=O)C(=O)N[C@H](CC(C)C)C(=O)N[C@H](CO)CC(C)C	-77.5% (active) and 1.34% (active)	-67.5% (active) and -26% (active)	-86.4% (active) and -49.5% (active)	-97.7% (active) and -82.4% (active)	-20.8% (active) and 50.4% (inactive)	-70.9% (active) and 19.4% (inactive)	-87% (active) and 5.72% (active)	-23.8% (active)	-71.3% (active) and -59% (active)	-83% (active) and 0.971% (active)
CCOC(=O)c1cnc2c(-c3ccc(Cl)c(Cl)c3)cnn2c1	23.1% (inactive)	87.7% (inactive)	93.6% (inactive)	99.8% (inactive)	98.8% (inactive)	90.8% (inactive)	79.1% (inactive)	70.8% (inactive)	82.6% (inactive)	58.5% (inactive)
CN1CCN(c2ccc(Nc3nc(NCCCNS(=O)(=O)c4cccc(F)c4)c4sccc4n3)cc2)CC1	9.04% (active)	7.54% (active)	50.2% (inactive)	73.4% (inactive)	18.3% (inactive)	115% (inactive)	68.9% (inactive)	9.74% (active)	50.4% (inactive)	
CCOC(=O)c1c(NC(=O)c2cccc(C(F)(F)F)c2)sc2c1CCC(=O)C2	8.07% (active)	7.65% (active)	19.7% (inactive)	40.4% (inactive)	0.236% (active)	82.4% (inactive)	18.4% (inactive)	25.8% (inactive)	36.5% (inactive)	12.5% (inactive)
NC(=O)c1c(NC(=O)c2ccc(C(F)(F)F)cc2)sc2c1CCC(=O)C2	1.33% (active)	-30.3% (active)	9.01% (active)	9.87% (active)	-66.9% (active)	37.5% (inactive)	16.2% (inactive)	-17.2% (active)	19.4% (inactive)	0.891% (active)
NCCNC(=O)c1cccc(COc2ccccc2NC(=O)c2cc(Cl)c(Cl)[nH]2)c1	8.2% (active)	101% (inactive)	92.1% (inactive)	96.8% (inactive)	97.7% (inactive)	111% (inactive)	94.6% (inactive)	109% (inactive)	103% (inactive)	101% (inactive)
C#CCOc1ccccc1/C=N/Nc1nc(-c2ccc(Cl)cc2)cs1	101% (inactive)	91.5% (inactive)	98.1% (inactive)	92.3% (inactive)	87.8% (inactive)	93.9% (inactive)	77.8% (inactive)	98.8% (inactive)	99.6% (inactive)	
CC1=C(C)C(=O)C(Nc2ccc3c(c2)OCCO3)=C(Br)C1=O	77.6% (inactive)	100% (inactive)	100% (inactive)	108% (inactive)	66.8% (inactive)	93.9% (inactive)	102% (inactive)	109% (inactive)	97.3% (inactive)	97.3% (inactive)
O=C(CSc1nc2ccccc2c(=O)n1-c1ccc(Cl)cc1)N/N=C/c1ccc(Oc2ccc(Cl)cc2)cc1	32.9% (inactive)	24.7% (inactive)	13.4% (inactive)	70.6% (inactive)	1.7% (active)	33.8% (inactive)	20.6% (inactive)	87.3% (inactive)	21.4% (inactive)	15.7% (inactive)
CC1=C(C)C(=O)C(Nc2cccc(C)c2)=C(Br)C1=O	69.3% (inactive)	35.8% (inactive)	95.7% (inactive)	128% (inactive)	69.3% (inactive)	85.7% (inactive)	84.5% (inactive)	110% (inactive)	96.1% (inactive)	98.1% (inactive)
O=C(/C=C/c1cccc(Br)c1)c1cccc(OCCCCOc2cccc(C(=O)/C=C/c3cccc(Br)c3)c2)c1	98.5% (inactive)	56.8% (inactive)	105% (inactive)	104% (inactive)	109% (inactive)	107% (inactive)	101% (inactive)	105% (inactive)	101% (inactive)	106% (inactive)
O=C(CSc1nc2ccccc2c(=O)n1-c1ccc(S(=O)(=O)Nc2ccc(Cl)nn2)cc1)Nc1ccc(S(=O)(=O)Nc2ccc(Cl)nn2)cc1	87.3% (inactive)	108% (inactive)	103% (inactive)	103% (inactive)	101% (inactive)	105% (inactive)	107% (inactive)	108% (inactive)	106% (inactive)	
Cc1ccc2c(n1)C(=O)C(Cl)=C(Nc1cc(C(F)(F)F)cc(C(F)(F)F)c1)C2=O	7.46% (active)	6.65% (active)	87.8% (inactive)	109% (inactive)	-84.8% (active)	110% (inactive)	27.8% (inactive)	37.3% (inactive)	92.8% (inactive)	
Cc1ccc2c(n1)C(=O)C(Cl)=C(Nc1cccc(C(F)(F)F)c1)C2=O	9.01% (active)	-17.6% (active)	76% (inactive)	119% (inactive)	-97.8% (active)	89.8% (inactive)	-57.4% (active)	-86.3% (active)	116% (inactive)	93.3% (inactive)
O=C(/C=C/c1cccc(F)c1)c1cccc(OCCCCOc2cccc(C(=O)/C=C/c3cccc(F)c3)c2)c1	84.8% (inactive)	8.56% (active)	104% (inactive)	99.1% (inactive)	106% (inactive)	109% (inactive)	103% (inactive)	105% (inactive)	99.3% (inactive)	106% (inactive)
COC(=O)c1cccc(NC2=CC(=O)C(C)=C(C)C2=O)c1	45.5% (inactive)	80.8% (inactive)	87.9% (inactive)	109% (inactive)	24.3% (inactive)	105% (inactive)	89.5% (inactive)	8.14% (active)	116% (inactive)	87.2% (inactive)
CC1(C)CC[C@]2(C(=O)O)CC[C@]3(C)C(=CC[C@@H]4[C@@]5(C)CC[C@H](NOCCCN)C(C)(C)[C@@H]5CC[C@]43C)[C@@H]2C1	-8% (active)	34.7% (inactive)	95.2% (inactive)	100% (inactive)	95.2% (inactive)	95.8% (inactive)	99.3% (inactive)	95.6% (inactive)	87.1% (inactive)	99.4% (inactive)
O=C(CSc1nnc(-c2ccc(Cl)cc2)n1-c1ccccc1)Nc1ccccc1Cl	20.5% (inactive)	35.4% (inactive)	67.2% (inactive)	81.3% (inactive)	8.39% (active)	125% (inactive)	52.3% (inactive)	91.6% (inactive)	58.8% (inactive)	54.8% (inactive)
